This excerpt belongs to a sample that is enriched for hits.
Sa growth 42C: blocks Staphylococcus aureus growth; S. aureus RN4220 growth, OD600, 20 h, 42 °C; stronger effect = lower value; relative growth, % (no concentration beside the values); hit rate 0.53% among 170,000;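 active means relative growth at most 50% at the other temperature and 20+ points below 30 °C, or under 10% at both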
Sa helicase inh: blocks Staphylococcus aureus DNA helicase; hit rate 0.05% among 120,000; purified S. aureus helicase, fluorescence unwinding assay; inhibition, % (no concentration beside the values); in the data active means inhibition above about 25%, passing the limit was not always enough
Large screens that a line does not name were inactive; ! = a repeat was not active.

CN(CC1CCCO1)S(=O)(=O)c1ccc(C(=O)Nc2nnc(-c3ccccc3)o2)cc1 (stereo not given)	Sa growth 42C -0.1
Cc1nc2ccccc2n1CCc1nc2c3ccccc3nc(=S)n2[nH]1	none
c1ccc(-c2ccc3c(c2)c2c4n3CCN=C4CCC2)cc1	Sa growth 42C -0.2
COc1ccc2c(CC(=O)OC(C)C(=O)NCc3ccc4c(c3)OCO4)coc2c1 (stereo not given)	none
CCCN(CCC)C(=O)c1cn(CC)c2ccc(S(=O)(=O)N3CCCCC3)cc2c1=O	none (no result: Sa helicase inh)
Cc1ccc(C(=O)N(C)CCC#N)cc1C	none
O=C(CSc1nnc(NC(=O)Nc2ccccc2)s1)Nc1cccc(F)c1	none (no result: Sa helicase inh)
O=C(Nc1ccc(Cl)c(C(F)(F)F)c1)C1CCCN(S(=O)(=O)c2cccc3cccnc23)C1 (stereo not given)	none (no result: Sa helicase inh)
CCCNC(=O)CCc1nc(-c2ccccc2Cl)no1	none
CCN(c1ccccc1)S(=O)(=O)c1ccc(NC(=O)c2nc(S(C)(=O)=O)ncc2Cl)cc1	Sa growth 42C -1.4 (no result: Sa helicase inh)
COc1ccc(CCNC2=NCCS2)cc1	none
CC(=O)Nc1cc(OC(C)=O)c2nonc2c1OC(C)=O	Sa growth 42C 0.9
COc1cc(OC)cc(-c2nnc(NC(=O)c3ccc(S(=O)(=O)N4COCC4(C)C)cc3)o2)c1	Sa growth 42C 1.0
COc1cc(CNc2ccc3[nH]c(=O)[nH]c3c2)cc(Cl)c1OCC(=O)NC(C)(C)C	none
Cc1ccc2c(c1)c1c3n2CC(O)CN=C3CCC1 (stereo not given)	none
N#C/C(=C\c1ccc(C(F)(F)F)cc1)c1cccs1	none (no result: Sa helicase inh)
O=S(=O)(c1cc(O)cc(S(=O)(=O)C(F)(F)F)c1)C(F)(F)F	Sa growth 42C -0.3
O=c1[nH]c(=S)[nH]c(O)c1N=Nc1ccc(O)cc1	none
Cc1cccc(CCNC(=O)CCS(=O)(=O)c2cc3c(cc2C)NC(=O)CO3)c1	none (no result: Sa helicase inh)
O=C1C(Sc2ccccc2)=C/C(=N/S(=O)(=O)c2cccs2)c2ccccc21	Sa growth 42C 0.0
CC1=Nc2ccccc2Sc2c1c(=O)n(-c1ccccc1)c1ccccc21	Sa growth 42C 1.8
CC1(C)S[C@@H]2[C@H](NC(=O)COc3ccccc3)C(=O)N2[C@H]1C(=O)O	Sa growth 42C -0.9 (no result: Sa helicase inh)
COc1ccc(-c2cc(C(F)F)nc(-n3nc(C)cc3C)n2)cc1	none
CCCN(CCC)S(=O)(=O)c1ccc(C(=O)Nc2nnc(-c3cccc(OC)c3)o2)cc1	Sa growth 42C 0.1
O=C1S/C(=C\c2ccc(Cl)cc2)C(=O)N1Cc1ccccc1	none
CC1Sc2ccc(C(=O)NCCc3ccccn3)cc2NC1=O (stereo not given)	none
COc1cccc(NC(=O)Cn2ccc3c(OC)cccc3c2=O)c1	none
CCOC(=O)c1[nH]c(C)c(C(=O)NC)c1C	none (no result: Sa growth 42C)
NNC(=O)COc1ccccc1	none (no result: Sa helicase inh)
CO[C@@]12[C@H](COC(N)=O)C3=C(C(=O)C(C)=C(N)C3=O)N1C[C@@H]1N[C@@H]12	Sa growth 42C 0.0 (no result: Sa helicase inh)
Cc1ccccc1OCC(=O)OCC(=O)NC1CC1	none
Cc1ccc(O)c(-c2cc(C(F)(F)F)no2)c1	Sa growth 42C 0.2
CCOC(=O)c1cnc(SCC(=O)OC)nc1N	none
CCS(=O)(=O)c1oc(-c2ccc(F)cc2)nc1S(=O)(=O)c1ccc(Br)cc1	none (no result: Sa helicase inh)
OC(CNCc1ccco1)CON=C1c2ccccc2-c2ccccc21 (stereo not given)	none
CCCCNC(=S)Nc1ccc(OC)cc1	none
c1ccc(Nc2c(-c3ccc(N4CCOCC4)cc3)nc3ccccn23)cc1	none
COc1ccc(-c2nnc(NC(=O)c3ccc(S(=O)(=O)N4CCCCC4)cc3)o2)cc1	none
CCSc1nsc(NC(=O)Nc2cccc(F)c2)n1	Sa growth 42C -0.7
CCS(=O)(=O)c1ncc(Cl)c(C(=O)Nc2ccc(Cl)cc2)n1	Sa growth 42C 1.8
COc1cccc(-c2nnc(NC(=O)c3ccc(S(=O)(=O)N(Cc4ccccc4)C(C)C)cc3)o2)c1	Sa growth 42C 0.4
CCNc1nc(SCc2ccc(Cl)cc2)nc2sc3c(c12)CCN(C)C3	Sa growth 42C 10.0 (no result: Sa helicase inh)
CC1(C)SC(CNC(=O)Cc2ccccc2)NC1C(=O)O (stereo not given)	none (no result: Sa helicase inh)
CC1=NN(c2nc3ccccc3s2)C(=O)C1	none (no result: Sa helicase inh)
Cc1ccc2oc(=O)c3cc(C(=O)NCCCN4CCN(C)CC4)sc3c2c1	none
Cc1ccc(-c2cc(-c3ccccc3)no2)c(O)c1	none
Cc1cc2ncc(-c3ccccc3)nc2cc1C	none
CC(=O)N1C(c2ccccc2)SC(C)(C)C1C(=O)O (stereo not given)	none (no result: Sa helicase inh)
N#Cc1c(N2CCOCC2)nsc1-c1ccccc1Cl	none (no result: Sa helicase inh)
CCc1nnc2c(NCCc3ccc(OC)c(OC)c3)nc3ccccc3n12	none (no result: Sa helicase inh)
CN(C)CCOc1ccc(/C(=C(/CCCl)c2ccccc2)c2ccccc2)cc1	Sa growth 42C 7.1! (no result: Sa helicase inh)
O=C(O)c1cccc(Oc2cccc(C(F)(F)F)c2)c1	none
Cc1cccc(C(=O)Nc2nc3c(s2)CCCC3)c1	none (no result: Sa helicase inh)
CC(=O)NC1C(=O)N(C)N=C1c1ccccc1 (stereo not given)	none
Cc1noc2ncnc(N3CCN(c4cccc(C(F)(F)F)c4)CC3)c12	none (no result: Sa helicase inh)
N/C(Cn1ccccc1=O)=N\O	none
O=C(Nc1nnc(-c2ccc(Cl)cc2)o1)C1CC1	Sa growth 42C 2.6
O=c1cc[nH]cc1-c1ccc(Cl)cc1	Sa growth 42C -0.8
CCCC1c2ccc(C)n2CCN1C(=O)NCc1ccccc1 (stereo not given)	none
CCCn1c(NC(=O)C2CCCC2)nc2ccccc21	Sa growth 42C -0.9
Cc1ccc(C(=O)O)cc1-n1c(C)ccc1C	none
Cc1nc2c(C(=O)NCCC(C)C)c[nH]n2c(=O)c1Cl	none
CP(=O)(Nc1cc(Cl)ccc1Cl)c1nc2c(s1)CCCC2 (stereo not given)	none
COc1ccc(-c2cc(C(F)(F)F)nc(NCc3ccc(F)cc3)n2)cc1	none (no result: Sa helicase inh)
COC(=O)c1cccc(CN2C(=O)SC(Nc3ccc(Cl)cc3)C2=O)c1 (stereo not given)	none (no result: Sa helicase inh)
CCCCNC(=S)Nc1ccc(SC(F)F)cc1	Sa growth 42C 0.6
Cc1n[nH]c(C)c1CCCCCOc1ccccc1	Sa growth 42C 0.0
O=C(CSc1nnc(-c2ccc3c(c2)OCO3)o1)c1ccccc1	none
O=C(O)Cc1nc2ccccc2s1	Sa growth 42C -0.3
CCc1ccc(NC(=O)CC2C(=O)N(c3cccc(C)c3)C(=O)N2Cc2cccs2)cc1 (stereo not given)	none (no result: Sa helicase inh)
CSCc1nnc(NC(=O)c2ccc(S(=O)(=O)N(C)Cc3ccccc3)cc2)o1	Sa growth 42C 2.4
COC(c1cccs1)c1c(C)[nH]c2ccccc12 (stereo not given)	Sa growth 42C 2.0
Cc1ccc(-c2cc(C(F)F)nc(NCc3ccco3)n2)cc1	none
CCCn1c(NC(=O)CCC2CCCC2)nc2ccccc21	none
Cc1ccc(/C=N/NC(=O)c2ccccc2NS(=O)(=O)c2cccs2)o1	none
CCC(CC)C(=O)NCCc1cc2ccc(OC)cc2[nH]c1=O	none (no result: Sa growth 42C)
N#C/C(=C/c1ccc(Br)o1)c1ccc(C(=O)O)cc1	none
O=c1[nH]c(=O)n(C2CCCO2)cc1F (stereo not given)	Sa growth 42C 6.6!
N/C(=N\OC(=O)CN1C(=O)c2ccccc2C1=O)c1ccccn1	none
Cc1ccccc1OCC(=O)Nc1cccc(C(=O)OCc2cc(=O)n3c(C)csc3n2)c1	none (no result: Sa helicase inh)
CSc1ccc(C2c3c(oc4ccc(F)cc4c3=O)C(=O)N2c2ccc(C)cn2)cc1 (stereo not given)	none (no result: Sa helicase inh)
CC(C)(C)c1cc2nc(C(F)(F)F)cc(=O)n2[nH]1	none (no result: Sa helicase inh)

From PubChem BioAssay
